# In paper PMC7862700, “An all-to-all approach to the identification of sequence-specific readers for epigenetic DNA modifications on cytosine”:
# Assays:
# Assay in all cases: DAPPL (digital affinity profiling via proximity ligation, sequencing); 10 mM Tris-HCl pH 7.5, 50 mM NaCl, 1 mM DTT, 4% glycerol, room temperature, 30 min; GST-TFs on glutathione beads, 16-mer random dsDNA library, 0.1% formaldehyde crosslink after washing; high values mean tight binding
# FEV = target: T1, FEV (Homo sapiens, UniProt Q99581 1-238); settings: protein: recombinant; tags: N-terminal GST; dsDNA, one strand shown
# T1 sequence: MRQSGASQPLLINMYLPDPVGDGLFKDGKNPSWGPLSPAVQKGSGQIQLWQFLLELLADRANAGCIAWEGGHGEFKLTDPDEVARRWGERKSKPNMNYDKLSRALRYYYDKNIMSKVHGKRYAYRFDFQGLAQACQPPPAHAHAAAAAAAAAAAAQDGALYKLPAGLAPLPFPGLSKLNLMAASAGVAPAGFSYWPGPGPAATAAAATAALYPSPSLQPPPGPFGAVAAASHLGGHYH
# Outline: (§1)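 Each value of binding signal is a hexamer's read frequency for a factor divided by the same hexamer's frequency in the tag-only sample. Barcoded, bead-captured GST fusions of human transcription factors made in yeast were pooled with that sample and incubated with 200 nmole of a random double-stranded 16-mer DNA library in Tris/NaCl/DTT/glycerol buffer at room temperature for 30 min. Washing, 0.1% formaldehyde crosslinking, proximity ligation, PCR and Illumina NextSeq500 sequencing followed.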
# ETV5 = ETV5 (Homo sapiens, UniProt P41161 1-510); settings: protein: recombinant; tags: N-terminal GST; dsDNA, one strand shown
# Outline: as §1
# HSF1 = HSF1 (Homo sapiens, UniProt Q00613 1-529); settings: protein: recombinant; tags: N-terminal GST; chain copies: 3; dsDNA, one strand shown
# Outline: as §1
# SPIC = target: T2, SPIC (Homo sapiens, UniProt Q8N5J4 1-248); settings: protein: recombinant; tags: N-terminal GST; dsDNA, one strand shown
# T2 sequence: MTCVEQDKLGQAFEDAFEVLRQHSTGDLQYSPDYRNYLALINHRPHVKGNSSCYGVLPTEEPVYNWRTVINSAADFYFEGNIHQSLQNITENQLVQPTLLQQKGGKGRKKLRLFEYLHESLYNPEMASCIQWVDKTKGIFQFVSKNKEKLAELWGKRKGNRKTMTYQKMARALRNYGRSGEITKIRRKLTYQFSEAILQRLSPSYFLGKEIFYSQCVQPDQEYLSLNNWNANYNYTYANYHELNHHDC
# Outline: as §1
# ELF4 = ELF4 (Homo sapiens, UniProt Q99607 1-663); settings: protein: recombinant; tags: N-terminal GST; dsDNA, one strand shown
# Outline: as §1
# ELK4 = target: T3, ELK4 (Homo sapiens, UniProt P28324-2 1-405); settings: protein: recombinant; tags: N-terminal GST; dsDNA, one strand shown
# T3 sequence: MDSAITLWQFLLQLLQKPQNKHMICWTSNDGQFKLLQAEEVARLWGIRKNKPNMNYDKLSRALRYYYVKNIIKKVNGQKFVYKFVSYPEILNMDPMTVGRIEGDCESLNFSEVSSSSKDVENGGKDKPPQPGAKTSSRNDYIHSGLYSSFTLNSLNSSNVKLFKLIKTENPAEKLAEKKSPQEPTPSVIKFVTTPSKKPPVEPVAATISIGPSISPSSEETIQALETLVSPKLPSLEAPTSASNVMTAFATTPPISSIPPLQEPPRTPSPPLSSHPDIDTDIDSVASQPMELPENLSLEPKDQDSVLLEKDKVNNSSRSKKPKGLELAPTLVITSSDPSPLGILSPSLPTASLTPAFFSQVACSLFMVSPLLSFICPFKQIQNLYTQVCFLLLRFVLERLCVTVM
# Outline: as §1
# ETV2 = target: T4, ETV2 (Homo sapiens, UniProt O00321 1-342); settings: protein: recombinant; tags: N-terminal GST; dsDNA, one strand shown
# T4 sequence: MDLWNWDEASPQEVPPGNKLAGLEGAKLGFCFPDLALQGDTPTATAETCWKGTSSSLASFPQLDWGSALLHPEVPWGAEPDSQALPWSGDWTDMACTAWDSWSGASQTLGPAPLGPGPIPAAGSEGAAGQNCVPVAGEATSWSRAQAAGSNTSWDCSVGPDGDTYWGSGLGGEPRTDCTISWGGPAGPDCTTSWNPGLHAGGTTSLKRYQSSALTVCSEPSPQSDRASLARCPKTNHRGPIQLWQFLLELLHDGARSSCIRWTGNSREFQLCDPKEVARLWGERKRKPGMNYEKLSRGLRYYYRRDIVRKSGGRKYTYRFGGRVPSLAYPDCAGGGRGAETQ
# Outline: as §1
# ELF3 = target: T5, ELF3 (Homo sapiens, UniProt P78545 1-371); settings: protein: recombinant; tags: N-terminal GST; dsDNA, one strand shown
# T5 sequence: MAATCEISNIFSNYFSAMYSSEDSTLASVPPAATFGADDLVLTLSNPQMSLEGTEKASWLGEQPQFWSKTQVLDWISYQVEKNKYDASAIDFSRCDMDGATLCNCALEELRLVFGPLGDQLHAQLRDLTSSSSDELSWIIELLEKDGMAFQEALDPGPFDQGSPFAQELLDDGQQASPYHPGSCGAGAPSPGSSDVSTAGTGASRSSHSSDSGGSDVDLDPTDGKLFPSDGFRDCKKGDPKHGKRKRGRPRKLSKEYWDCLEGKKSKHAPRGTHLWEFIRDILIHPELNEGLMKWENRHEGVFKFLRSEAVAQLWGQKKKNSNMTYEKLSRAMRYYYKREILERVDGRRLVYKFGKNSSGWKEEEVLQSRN
# Outline: as §1
# CRX = CRX (Homo sapiens, UniProt O43186 1-299); settings: protein: recombinant; tags: N-terminal GST; dsDNA, one strand shown
# Outline: as §1
# ETV1 = ETV1 (Homo sapiens, UniProt P50549 1-477); settings: protein: recombinant; tags: N-terminal GST; dsDNA, one strand shown
# Outline: as §1
# ERF = target: T6, ERF (Homo sapiens, UniProt P50548 1-548); settings: protein: recombinant; tags: N-terminal GST; dsDNA, one strand shown
# T6 sequence: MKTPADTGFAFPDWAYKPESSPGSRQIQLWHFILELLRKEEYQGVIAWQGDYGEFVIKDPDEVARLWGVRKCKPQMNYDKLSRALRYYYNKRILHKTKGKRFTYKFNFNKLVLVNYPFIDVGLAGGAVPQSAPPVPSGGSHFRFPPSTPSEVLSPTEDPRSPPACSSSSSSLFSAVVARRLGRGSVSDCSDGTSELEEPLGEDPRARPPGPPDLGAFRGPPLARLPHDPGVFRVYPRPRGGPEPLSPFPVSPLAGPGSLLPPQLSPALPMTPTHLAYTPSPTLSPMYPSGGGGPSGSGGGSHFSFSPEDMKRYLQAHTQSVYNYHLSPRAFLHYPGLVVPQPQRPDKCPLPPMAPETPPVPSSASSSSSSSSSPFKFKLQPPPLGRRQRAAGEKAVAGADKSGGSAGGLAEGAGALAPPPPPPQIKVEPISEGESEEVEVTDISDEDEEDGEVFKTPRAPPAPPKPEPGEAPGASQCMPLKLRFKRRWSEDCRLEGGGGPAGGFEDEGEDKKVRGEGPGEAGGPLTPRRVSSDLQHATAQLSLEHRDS
# Outline: as §1
# ETV3L = target: T7, ETV3L (Homo sapiens, UniProt Q6ZN32 1-361); settings: protein: recombinant; tags: N-terminal GST; dsDNA, one strand shown
# T7 sequence: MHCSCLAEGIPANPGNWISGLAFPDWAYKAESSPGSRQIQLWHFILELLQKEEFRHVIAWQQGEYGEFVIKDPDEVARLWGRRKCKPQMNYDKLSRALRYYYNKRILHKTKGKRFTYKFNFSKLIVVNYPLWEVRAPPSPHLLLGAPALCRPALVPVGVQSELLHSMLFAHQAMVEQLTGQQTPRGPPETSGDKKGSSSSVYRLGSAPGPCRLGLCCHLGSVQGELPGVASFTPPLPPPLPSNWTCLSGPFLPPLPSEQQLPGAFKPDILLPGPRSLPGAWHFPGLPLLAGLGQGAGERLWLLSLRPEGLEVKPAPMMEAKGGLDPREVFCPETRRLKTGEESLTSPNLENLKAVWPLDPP
# Outline: as §1
# ETS2 = target: T8, ETS2 (Homo sapiens, UniProt P15036 1-469); settings: protein: recombinant; tags: N-terminal GST; dsDNA, one strand shown
# T8 sequence: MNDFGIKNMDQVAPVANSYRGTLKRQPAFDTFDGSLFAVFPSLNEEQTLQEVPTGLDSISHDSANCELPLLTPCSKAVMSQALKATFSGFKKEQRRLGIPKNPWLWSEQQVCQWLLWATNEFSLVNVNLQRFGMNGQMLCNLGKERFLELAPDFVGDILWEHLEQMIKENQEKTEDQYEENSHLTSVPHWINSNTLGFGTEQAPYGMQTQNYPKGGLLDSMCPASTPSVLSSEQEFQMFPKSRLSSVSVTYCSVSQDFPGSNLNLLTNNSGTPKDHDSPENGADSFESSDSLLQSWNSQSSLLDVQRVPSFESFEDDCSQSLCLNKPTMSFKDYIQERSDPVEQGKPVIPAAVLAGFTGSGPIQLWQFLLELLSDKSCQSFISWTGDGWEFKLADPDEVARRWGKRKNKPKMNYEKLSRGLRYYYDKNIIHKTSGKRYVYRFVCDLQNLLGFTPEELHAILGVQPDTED
# Outline: as §1
# SPDEF = target: T9, SPDEF (Homo sapiens, UniProt O95238 1-335); settings: protein: recombinant; tags: N-terminal GST; dsDNA, one strand shown
# T9 sequence: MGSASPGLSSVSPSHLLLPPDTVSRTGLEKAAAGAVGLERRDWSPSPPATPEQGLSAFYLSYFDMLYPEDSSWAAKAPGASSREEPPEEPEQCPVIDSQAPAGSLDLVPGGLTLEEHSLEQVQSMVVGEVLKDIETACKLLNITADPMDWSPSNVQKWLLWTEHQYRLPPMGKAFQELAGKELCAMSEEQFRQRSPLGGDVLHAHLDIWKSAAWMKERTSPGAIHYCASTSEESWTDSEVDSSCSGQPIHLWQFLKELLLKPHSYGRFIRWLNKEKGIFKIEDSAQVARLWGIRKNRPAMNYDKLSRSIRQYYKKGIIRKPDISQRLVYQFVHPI
# Outline: as §1
# ETV7 = target: T10, ETV7 (Homo sapiens, UniProt Q9Y603 1-341); settings: protein: recombinant; tags: N-terminal GST; dsDNA, one strand shown
# T10 sequence: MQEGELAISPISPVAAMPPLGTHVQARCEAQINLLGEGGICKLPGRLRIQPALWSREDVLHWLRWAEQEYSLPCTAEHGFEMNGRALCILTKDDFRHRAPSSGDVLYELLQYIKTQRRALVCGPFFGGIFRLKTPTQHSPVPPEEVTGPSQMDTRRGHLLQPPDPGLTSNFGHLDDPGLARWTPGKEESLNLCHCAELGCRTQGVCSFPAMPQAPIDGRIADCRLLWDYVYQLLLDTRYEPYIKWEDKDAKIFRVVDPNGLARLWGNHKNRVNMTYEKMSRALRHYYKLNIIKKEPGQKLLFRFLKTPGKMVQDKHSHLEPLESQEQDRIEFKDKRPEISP
# Outline: as §1
# ELF5 = target: T11, ELF5 (Homo sapiens, UniProt Q9UKW6-2 1-255); settings: protein: recombinant; tags: N-terminal GST; dsDNA, one strand shown
# T11 sequence: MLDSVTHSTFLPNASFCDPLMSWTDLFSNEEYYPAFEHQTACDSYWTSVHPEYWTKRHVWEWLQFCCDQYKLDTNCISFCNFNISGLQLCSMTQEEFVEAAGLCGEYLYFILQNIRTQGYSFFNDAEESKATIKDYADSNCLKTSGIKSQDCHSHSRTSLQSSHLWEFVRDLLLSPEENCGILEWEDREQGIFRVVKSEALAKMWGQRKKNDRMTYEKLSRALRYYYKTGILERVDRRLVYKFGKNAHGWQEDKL
# Outline: as §1
# ETV3 = target: T12, ETV3 (Homo sapiens, UniProt P41162-2 1-143); settings: protein: recombinant; tags: N-terminal GST; dsDNA, one strand shown
# T12 sequence: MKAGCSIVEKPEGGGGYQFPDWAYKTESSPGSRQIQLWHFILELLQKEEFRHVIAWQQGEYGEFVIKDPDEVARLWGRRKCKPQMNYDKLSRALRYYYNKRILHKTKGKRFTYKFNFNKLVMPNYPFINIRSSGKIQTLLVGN
# Outline: as §1
# ETV6 = ETV6 (Homo sapiens, UniProt P41212 1-452); settings: protein: recombinant; tags: N-terminal GST; dsDNA, one strand shown
# Outline: as §1
# ETV1, sequence (P50549 whole entry): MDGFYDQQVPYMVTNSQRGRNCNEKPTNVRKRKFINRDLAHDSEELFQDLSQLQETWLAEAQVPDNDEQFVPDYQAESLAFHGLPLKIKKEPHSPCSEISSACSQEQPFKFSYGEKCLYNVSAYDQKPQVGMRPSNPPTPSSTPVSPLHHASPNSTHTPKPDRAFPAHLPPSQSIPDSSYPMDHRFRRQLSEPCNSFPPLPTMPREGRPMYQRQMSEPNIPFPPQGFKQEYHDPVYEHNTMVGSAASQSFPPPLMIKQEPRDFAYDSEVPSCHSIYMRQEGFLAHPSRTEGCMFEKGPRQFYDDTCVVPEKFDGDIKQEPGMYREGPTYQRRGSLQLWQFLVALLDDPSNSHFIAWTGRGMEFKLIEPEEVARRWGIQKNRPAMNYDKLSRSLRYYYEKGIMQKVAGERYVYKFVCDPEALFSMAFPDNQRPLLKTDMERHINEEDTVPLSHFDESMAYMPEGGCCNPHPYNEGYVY
# ETV6, sequence (P41212 whole entry): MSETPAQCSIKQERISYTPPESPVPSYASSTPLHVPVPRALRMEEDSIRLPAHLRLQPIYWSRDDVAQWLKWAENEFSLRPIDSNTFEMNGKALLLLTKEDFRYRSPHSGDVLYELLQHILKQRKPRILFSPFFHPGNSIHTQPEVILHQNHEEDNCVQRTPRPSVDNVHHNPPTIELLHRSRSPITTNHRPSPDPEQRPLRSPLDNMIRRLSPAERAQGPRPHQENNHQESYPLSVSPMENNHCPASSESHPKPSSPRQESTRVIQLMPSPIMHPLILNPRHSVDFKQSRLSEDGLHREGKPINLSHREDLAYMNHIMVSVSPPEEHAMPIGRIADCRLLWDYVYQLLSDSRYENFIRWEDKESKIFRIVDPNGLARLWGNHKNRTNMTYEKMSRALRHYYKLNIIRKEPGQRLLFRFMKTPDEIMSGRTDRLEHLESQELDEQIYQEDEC
# ELF4, sequence (Q99607 whole entry): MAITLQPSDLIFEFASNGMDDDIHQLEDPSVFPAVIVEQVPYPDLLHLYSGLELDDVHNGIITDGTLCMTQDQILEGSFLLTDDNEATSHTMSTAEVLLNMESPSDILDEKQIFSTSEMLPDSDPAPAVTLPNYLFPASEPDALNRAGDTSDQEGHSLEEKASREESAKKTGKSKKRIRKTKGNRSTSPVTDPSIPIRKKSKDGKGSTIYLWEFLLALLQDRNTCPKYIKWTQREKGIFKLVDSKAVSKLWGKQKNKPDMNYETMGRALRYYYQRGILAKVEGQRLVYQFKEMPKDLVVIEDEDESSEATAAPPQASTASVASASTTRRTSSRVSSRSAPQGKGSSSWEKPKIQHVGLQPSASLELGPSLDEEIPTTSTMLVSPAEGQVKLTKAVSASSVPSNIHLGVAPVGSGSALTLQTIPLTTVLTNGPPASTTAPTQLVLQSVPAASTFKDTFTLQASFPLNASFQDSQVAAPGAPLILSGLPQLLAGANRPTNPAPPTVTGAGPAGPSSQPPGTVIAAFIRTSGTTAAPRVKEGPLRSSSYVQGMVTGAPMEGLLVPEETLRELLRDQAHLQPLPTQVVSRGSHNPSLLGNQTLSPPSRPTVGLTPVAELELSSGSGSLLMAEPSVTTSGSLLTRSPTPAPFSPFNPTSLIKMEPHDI
# ETV5, sequence (P41161 whole entry): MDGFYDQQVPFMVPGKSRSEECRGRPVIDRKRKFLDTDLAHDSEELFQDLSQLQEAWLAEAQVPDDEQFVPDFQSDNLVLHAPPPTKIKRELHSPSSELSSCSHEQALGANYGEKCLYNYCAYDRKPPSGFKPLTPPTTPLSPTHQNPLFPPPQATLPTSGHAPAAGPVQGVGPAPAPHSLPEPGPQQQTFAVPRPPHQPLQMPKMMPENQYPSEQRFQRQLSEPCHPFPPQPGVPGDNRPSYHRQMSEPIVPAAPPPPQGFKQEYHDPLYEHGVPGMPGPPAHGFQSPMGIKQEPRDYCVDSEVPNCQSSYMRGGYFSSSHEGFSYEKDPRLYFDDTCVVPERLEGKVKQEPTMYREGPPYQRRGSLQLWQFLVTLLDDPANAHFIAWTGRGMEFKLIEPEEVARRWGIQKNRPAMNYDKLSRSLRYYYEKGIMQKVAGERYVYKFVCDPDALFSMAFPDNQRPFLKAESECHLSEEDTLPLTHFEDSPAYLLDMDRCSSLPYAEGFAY
# HSF1, sequence (Q00613 whole entry): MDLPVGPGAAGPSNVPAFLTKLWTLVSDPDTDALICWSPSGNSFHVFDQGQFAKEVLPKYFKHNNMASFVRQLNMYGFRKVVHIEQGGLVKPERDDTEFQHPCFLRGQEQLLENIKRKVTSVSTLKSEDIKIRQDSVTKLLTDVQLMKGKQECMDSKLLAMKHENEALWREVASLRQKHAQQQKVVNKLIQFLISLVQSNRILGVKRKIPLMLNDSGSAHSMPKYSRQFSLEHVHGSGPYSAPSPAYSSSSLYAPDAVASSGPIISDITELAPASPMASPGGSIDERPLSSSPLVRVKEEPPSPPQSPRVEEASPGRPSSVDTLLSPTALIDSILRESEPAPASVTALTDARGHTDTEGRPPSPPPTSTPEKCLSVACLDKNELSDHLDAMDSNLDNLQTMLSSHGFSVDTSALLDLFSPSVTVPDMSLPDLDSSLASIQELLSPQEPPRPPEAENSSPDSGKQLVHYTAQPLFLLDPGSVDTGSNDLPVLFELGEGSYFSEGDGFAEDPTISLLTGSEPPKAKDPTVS
# CRX, sequence (O43186 whole entry): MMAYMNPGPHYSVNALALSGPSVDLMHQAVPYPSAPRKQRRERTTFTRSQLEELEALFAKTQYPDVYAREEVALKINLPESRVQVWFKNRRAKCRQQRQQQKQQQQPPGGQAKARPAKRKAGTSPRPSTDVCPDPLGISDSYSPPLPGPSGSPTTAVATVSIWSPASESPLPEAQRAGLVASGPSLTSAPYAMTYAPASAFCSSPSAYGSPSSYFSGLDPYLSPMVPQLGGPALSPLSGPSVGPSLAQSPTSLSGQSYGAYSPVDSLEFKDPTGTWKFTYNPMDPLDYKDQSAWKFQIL
sequence,measurement,setting,value
GGCTCA,binding signal,FEV,"1.22 fold enrichment (6-mer frequency, TF over GST control)"
same,binding signal,ETV5,"1.22 fold enrichment (6-mer frequency, TF over GST control)"
same,binding signal,HSF1,"1.27 fold enrichment (6-mer frequency, TF over GST control)"
same,binding signal,SPIC,"1.28 fold enrichment (6-mer frequency, TF over GST control)"
same,binding signal,ELF4,"1.3 fold enrichment (6-mer frequency, TF over GST control)"
same,binding signal,ELK4,"1.15 fold enrichment (6-mer frequency, TF over GST control)"
same,binding signal,ETV2,"1.13 fold enrichment (6-mer frequency, TF over GST control)"
same,binding signal,ELF3,"1.28 fold enrichment (6-mer frequency, TF over GST control)"
same,binding signal,CRX,"1.53 fold enrichment (6-mer frequency, TF over GST control)"
same,binding signal,ETV1,"1.18 fold enrichment (6-mer frequency, TF over GST control)"
same,binding signal,ERF,"1.3 fold enrichment (6-mer frequency, TF over GST control)"
same,binding signal,ETV3L,"1.33 fold enrichment (6-mer frequency, TF over GST control)"
same,binding signal,ETS2,"1.19 fold enrichment (6-mer frequency, TF over GST control)"
same,binding signal,SPDEF,"1.15 fold enrichment (6-mer frequency, TF over GST control)"
same,binding signal,ETV7,"1.15 fold enrichment (6-mer frequency, TF over GST control)"
same,binding signal,ELF5,"1.14 fold enrichment (6-mer frequency, TF over GST control)"
same,binding signal,ETV3,"1.23 fold enrichment (6-mer frequency, TF over GST control)"
same,binding signal,ETV6,"1.26 fold enrichment (6-mer frequency, TF over GST control)"
